Measured values as given in PubChem BioAssay AID1159580 (chemical genetic matrix, 2015).
The whole screen tested about 5,500 compounds, of which about 2,000 (36%) were called active. Another 18% or so got no clear call; they are omitted. Cut-off read from the data, not from the text of the source: active = normalized growth mostly below about 0.91 (no sharp cut-off); inconclusive = no clear call, values can overlap the other calls; inactive = mostly above about 0.92. The list shows a part of the results.

Assay: chemical genetic growth profiling, strain panel (AID 1159580);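 note: tested at 20 µM; growth read once vehicle control cultures reached saturation at 30 °C; 1 = growth at the plate median or of vehicle wells; lower values mean less growth of the strain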
Settings: growth OD

Measured: normalized growth

O=C(CCCN1CC=C(n2c(=O)[nH]c3ccccc32)CC1)c1ccc(F)cc1
inactive: S. cerevisiae deletion strains, locus YJR075W, strain HOC1, hits give low values 0.98 | S. cerevisiae deletion strains, locus YKL009W, strain mrt4, hits give low values 0.939 | S. cerevisiae deletion strains, locus YKL068W, hits give low values 0.989 | S. cerevisiae deletion strains, locus YKL085W, strain MDH1 (second series), hits give low values 0.994 | S. cerevisiae deletion strains, locus YKL085W, strain MDH1, hits give low values 0.994 | S. cerevisiae deletion strains, locus YKL160W, strain elf1, hits give low values 0.977 | S. cerevisiae deletion strains, locus YKL190W, strain CNB1, hits give low values 0.99 | S. cerevisiae deletion strains, locus YKR001C, strain vps1, hits give low values 0.981 | S. cerevisiae deletion strains, locus YKR026C, strain gcn3, hits give low values 0.948 | S. cerevisiae deletion strains, locus YKR091W, strain srl3, hits give low values 0.967 | S. cerevisiae deletion strains, locus YLL001W, strain dnm1, hits give low values 0.957 | S. cerevisiae deletion strains, locus YLL026W, hits give low values 0.968 | S. cerevisiae deletion strains, locus YLL041C, strain sdh2, hits give low values 0.988 | S. cerevisiae deletion strains, locus YLR027C, strain aat2, hits give low values 0.979 | S. cerevisiae deletion strains, locus YLR039C, strain RIC1, hits give low values 0.969 | S. cerevisiae deletion strains, locus YLR058C, strain SHM2, hits give low values 0.967 | S. cerevisiae deletion strains, locus YLR102C, strain apc9, hits give low values 0.989 | S. cerevisiae deletion strains, locus YLR113W, strain HOG1, hits give low values 0.971 | S. cerevisiae deletion strains, locus YLR221C, strain rsa3, hits give low values 0.976 | S. cerevisiae deletion strains, locus YLR258W, strain gsy2, hits give low values 0.987 | S. cerevisiae deletion strains, locus YLR262C, strain YPT6 (second series), hits give low values 0.954 | S. cerevisiae deletion strains, locus YLR262C, strain YPT6, hits give low values 0.942 | S. cerevisiae deletion strains, locus YLR268W, strain sec22, hits give low values 1.05 | S. cerevisiae deletion strains, locus YLR320W, strain mms22, hits give low values 0.986 | S. cerevisiae deletion strains, locus YLR330W, strain CHS5, hits give low values 0.986 | S. cerevisiae deletion strains, locus YLR342W, strain FKS1 (second series), hits give low values 0.944 | S. cerevisiae deletion strains, locus YLR342W, strain FKS1, hits give low values 0.974 | S. cerevisiae deletion strains, locus YLR357W, strain rsc2, hits give low values 0.951 | S. cerevisiae deletion strains, locus YLR370C, strain arc18, hits give low values 0.972 | S. cerevisiae deletion strains, locus YLR371W, strain rom2, hits give low values 0.949 | S. cerevisiae deletion strains, locus YLR384C, strain iki3, hits give low values 0.961 | S. cerevisiae deletion strains, locus YLR418C, strain cdc73, hits give low values 0.968 | S. cerevisiae deletion strains, locus YML016C, strain PPZ1, hits give low values 0.987 | S. cerevisiae deletion strains, locus YML032C, strain rad52, hits give low values 0.993 | S. cerevisiae deletion strains, locus YML120C, strain ndi1, hits give low values 1 | S. cerevisiae deletion strains, locus YML124C, strain tub3, hits give low values 0.975 | S. cerevisiae deletion strains, locus YMR058W, strain fet3, hits give low values 0.99 | S. cerevisiae deletion strains, locus YMR078C, strain ctf18, hits give low values 0.979 | S. cerevisiae deletion strains, locus YMR125W, strain sto1, hits give low values 0.944 | S. cerevisiae deletion strains, locus YMR129W, hits give low values 0.987 | S. cerevisiae deletion strains, locus YMR205C, strain PFK2, hits give low values 0.951 | S. cerevisiae deletion strains, locus YMR223W, strain ubp8, hits give low values 0.955 | S. cerevisiae deletion strains, locus YMR231W, strain pep5, hits give low values 0.979 | S. cerevisiae deletion strains, locus YMR263W, strain SAP30, hits give low values 0.987 | S. cerevisiae deletion strains, locus YMR307W, strain GAS1, hits give low values 0.974 | S. cerevisiae deletion strains, locus YNL067W, strain RPL9B, hits give low values 0.999 | S. cerevisiae deletion strains, locus YNL071W, strain lat1, hits give low values 0.982 | S. cerevisiae deletion strains, locus YNL128W, strain TEP1, hits give low values 0.98 | S. cerevisiae deletion strains, locus YNL153C, strain GIM3, hits give low values 0.985 | S. cerevisiae deletion strains, locus YNL183C, strain NPR1, hits give low values 0.925 | S. cerevisiae deletion strains, locus YNL209W, strain ssb2, hits give low values 0.975 | S. cerevisiae deletion strains, locus YNL233W, strain BNI4, hits give low values 0.992 | S. cerevisiae deletion strains, locus YNL248C, strain rpa49, hits give low values 0.981 | S. cerevisiae deletion strains, locus YNL250W, strain rad50, hits give low values 0.971 | S. cerevisiae deletion strains, locus YNL271C, strain bni1, hits give low values 0.995 | S. cerevisiae deletion strains, locus YNL298W, strain CLA4, hits give low values 0.982 | S. cerevisiae deletion strains, locus YNL307C, strain MCK1, hits give low values 0.968 | S. cerevisiae deletion strains, locus YNL322C, strain KRE1 (second series), hits give low values 0.984 | S. cerevisiae deletion strains, locus YNL322C, strain KRE1, hits give low values 0.987 | S. cerevisiae deletion strains, locus YNR049C, strain mso1, hits give low values 0.972 | S. cerevisiae deletion strains, locus YNR052C, strain pop2, hits give low values 0.992 | S. cerevisiae deletion strains, locus YOL006C, strain TOP1, hits give low values 0.996 | S. cerevisiae deletion strains, locus YOL012C, strain htz1 0.899 | S. cerevisiae deletion strains, locus YOL147C, strain pex11, hits give low values 0.991 | S. cerevisiae deletion strains, locus YOR001W, strain rrp6, hits give low values 0.955 | S. cerevisiae deletion strains, locus YOR061W, strain CKA2, hits give low values 0.97 | S. cerevisiae deletion strains, locus YOR070C, strain gyp1, hits give low values 0.99 | S. cerevisiae deletion strains, locus YOR080W, strain dia2, hits give low values 0.963 | S. cerevisiae deletion strains, locus YOR083W, strain WHI5, hits give low values 0.978 | S. cerevisiae deletion strains, locus YOR106W, strain vam3, hits give low values 0.933 | S. cerevisiae deletion strains, locus YOR136W, strain idh2, hits give low values 0.983 | S. cerevisiae deletion strains, locus YOR144C, strain elg1, hits give low values 0.988 | S. cerevisiae deletion strains, locus YOR184W, strain ser1, hits give low values 0.967 | S. cerevisiae deletion strains, locus YOR231W, strain MKK1, hits give low values 0.992 | S. cerevisiae deletion strains, locus YOR265W, strain rbl2, hits give low values 0.981 | S. cerevisiae deletion strains, locus YOR270C, strain vph1, hits give low values 0.956 | S. cerevisiae deletion strains, locus YOR290C, strain snf2, hits give low values 0.98 | S. cerevisiae deletion strains, locus YOR316C, strain cot1, hits give low values 0.98 | S. cerevisiae deletion strains, locus YPL051W, strain arl3, hits give low values 0.98 | S. cerevisiae deletion strains, locus YPL055C, strain LGE1, hits give low values 0.955 | S. cerevisiae deletion strains, locus YPL078C, strain atp4, hits give low values 0.949 | S. cerevisiae deletion strains, locus YPL106C, strain sse1, hits give low values 0.967 | S. cerevisiae deletion strains, locus YPL240C, strain hsp82, hits give low values 0.979 | S. cerevisiae deletion strains, locus YPL241C, strain CIN2, hits give low values 0.992 | S. cerevisiae deletion strains, locus YPL256C, strain CLN2, hits give low values 0.991 | S. cerevisiae deletion strains, locus YPR119W, strain clb2, hits give low values 0.989 | S. cerevisiae deletion strains, locus YPR141C, strain kar3, hits give low values 0.973 | S. cerevisiae deletion strains, locus YPR163C, strain tif3, hits give low values 0.989 | S. cerevisiae deletion strains, locus YPR167C, strain met16, hits give low values 0.991 | S. cerevisiae deletion strains, strain wtn01, hits give low values 0.991 | S. cerevisiae strains, strain wild type, hits give low values 0.979
